Assay outcomes: PubChem, The Scripps Research Institute Molecular Screening Center
GPR151 activ – activates the human receptor GPR151; Q8TDV0; PathHunter beta-arrestin GPR151 cells, luminescence; activation, % at 11.2 µM; 1% of 650,000 active; AID 1508602; in the data active = activation above about 4.9%
FBW7 act – human FBW7 E3 ligase activation, primary screen | Q969H0 | AlphaScreen FBW7–phospho-cyclin E peptide binding, activator screen | normalized activity (activation), % at 26.1 µM | 0.13% of 650,000 active; in the data active = normalized activity above about 1.9%;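 also: purified mutant Fbw7 with reduced substrate affinity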
MITF inh – human MITF inhibition, primary screen | O75030 | inhibition, % at 2.6 µM | AID 1259374 | AlphaScreen MITF homodimerization, bead proximity signal | 0.91% of 650,000 active; in the data active = inhibition above about 50%
Target sequence (O75030 whole entry, looked up): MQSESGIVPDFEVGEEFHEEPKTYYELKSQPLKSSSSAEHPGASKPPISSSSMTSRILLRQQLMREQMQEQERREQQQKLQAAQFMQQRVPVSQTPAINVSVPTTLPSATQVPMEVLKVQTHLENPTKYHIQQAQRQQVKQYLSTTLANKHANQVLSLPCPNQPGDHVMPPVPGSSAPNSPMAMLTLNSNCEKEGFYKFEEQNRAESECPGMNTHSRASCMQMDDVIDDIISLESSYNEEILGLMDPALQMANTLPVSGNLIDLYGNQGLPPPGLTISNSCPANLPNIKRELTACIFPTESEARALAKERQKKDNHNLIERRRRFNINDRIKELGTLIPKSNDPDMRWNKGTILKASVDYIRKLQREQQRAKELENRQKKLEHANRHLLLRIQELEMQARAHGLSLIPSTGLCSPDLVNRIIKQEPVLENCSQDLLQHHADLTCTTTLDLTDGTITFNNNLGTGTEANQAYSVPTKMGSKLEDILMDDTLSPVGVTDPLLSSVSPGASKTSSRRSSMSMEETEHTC
TEAD-YAP inh – TEAD-YAP interaction inhibition; HEK-TIYL cells, TEAD-Gal4/YAP UAS-luciferase luminescence; inhibition, % at 9.12 µM; 1.4% of 640,000 active; AID 1259422; in the data active = inhibition above about 32%
A number is an active result; – = inactive; ! = a repeat was not active. Rows were chosen to be rich in hits. Some 3.5% of all compounds tested hit in one or more screens of this group.

SMILES	GPR151 activ	FBW7 act	MITF inh	TEAD-YAP inh
Cc1[nH]n(-c2ccccc2)c(=O)c1/C=N/N/C(=N/c1ccccn1)c1ccccn1	–	–	52	–
O=C(Nc1ccc(F)c(Cl)c1)c1ccc(Cl)c([N+](=O)[O-])c1	–	–	–	–
O=C(O)CSc1nc2ccccc2n1CC(=O)NC1CCCCC1	–	1.9	–	–
O=C(N/N=C/c1ccc(/C=N/NC(=O)c2ccccc2O)cc1)c1ccccc1O	–	–	–	59
COc1ccc(-n2nc(C(=O)NCc3ccc(F)cc3)c3ccccc3c2=O)cc1	–	–	–	–
Cc1ccc(CC(=O)NCc2ccc(F)cc2)cc1	–	–	–	39
COc1ccc(-n2nc(C(=O)NCC(=O)NCCN(C)CCc3ccccn3)c3ccccc3c2=O)cc1Cl	–	–	–	33
Cc1ccc(C2CC(=O)Nc3ccc4ccccc4c32)cc1 (stereo not drawn)	–	–	–	–
O=C(NCCc1ccccc1)C1CC12CCN(C1CCSC1)CC2 (stereo not drawn)	–	–	–	–
Cc1cc(=O)n(C)c(=O)n1CCCCBr	–	–	–	–
c1cc(Nc2nc(Nc3ccc4c(c3)OCO4)c3ncn(-c4ccsc4)c3n2)ncn1	–	10.5	–	–
O=C(O)C1Nc2ccc(Oc3ccccc3)cc2C2C=CCC12 (stereo not drawn)	–	–	–	–
CCN1C(=O)NC(c2ccccc2Cl)C(C(=O)OC2CCCCC2)=C1C (stereo not drawn)	–	–	–	–
CN(C)c1ccc(/C=C/c2cc[n+](C)c3ccccc23)cc1	–	–	–	91.7
COc1cccc(-c2cc(C(=O)N/N=C/c3ccccc3O)[nH]n2)c1	–	–	–	–
COc1ccc(OC)c(CN(C)CCc2ccccn2)c1	–	–	–	–
CC1=C(C(=O)OC(C)C)C(c2ccncc2)C2=C(CC(c3ccccc3)CC2=O)N1 (stereo not drawn)	–	2.1!	–	–
CCC(/C=C1\Sc2cc(Br)ccc2N1CC)=C\c1sc2cc(Br)ccc2[n+]1CC	–	–	–	–
COc1cccc(CN2CCCCC2)c1	–	–	–	–
CCCOC(=O)C1=C(C)NC(=O)NC1c1ccc(OCCC)cc1 (stereo not drawn)	–	–	–	43
C=CCN1C(=O)/C(=C\c2ccc(-c3cccc(C(=O)O)c3)o2)C(=O)NC1=S	–	–	64	–
COc1ccccc1N1CCN(c2ncc(C(=O)Nc3cc(OC)c(OC)c(OC)c3)c3ccccc23)CC1	–	–	–	55.9
Clc1ccccc1CN1CCC(N2CCCCC2)CC1	–	–	–	–
Cc1cccc(NC(=O)C2CCCN(S(=O)(=O)c3ccc4c(c3)oc(=O)n4C)C2)n1 (stereo not drawn)	–	–	–	34.2
Cc1cc(C(=O)N/N=C/c2ccc(O)c(O)c2O)c(C)o1	–	–	53	–
SMILES	GPR151 activ	FBW7 act	MITF inh	TEAD-YAP inh
CC(=O)Oc1ccccc1/C=C/c1nc2ccccc2c(=O)o1	–	–	–	59.4
COc1cc(NC(=O)c2cccc(-c3ccc(N4CCOCC4)nc3)n2)cc(OC)c1OC	–	–	–	34.2
Cc1nc(N=Nc2ccc(S(=O)(=O)O)cc2S(=O)(=O)O)c(COP(=O)(O)O)c(C=O)c1O	–	–	74.8!	–
CCOC(=O)c1c(C)[nH]c(C)c1C(=O)COC(=O)C12CC3CC(CC(C3)C1)C2	–	–	–	–
O=C(C1CCCN(Cc2cccc(Cl)c2)C1)N1CCCCC1 (stereo not drawn)	–	–	–	–
Cc1ccc(Cl)cc1NC(=S)N(Cc1ccccc1Cl)C1CCCC1	–	–	–	–
COc1ccc(Nc2nc(NCc3cccc(C(F)(F)F)c3)c3cc(OC)c(OC)cc3n2)cc1	–	–	–	–
COc1ccc(-c2nc3cc(C)ccc3o2)cc1	–	–	–	69
CCOc1cccc(/C(O)=C2\C(=O)C(=O)N(CCCn3ccnc3)C2c2ccco2)c1 (stereo not drawn)	–	–	–	–
COc1ccc(C2C(C(C)=O)=C(C)N=c3s/c(=C/c4ccc(OCc5cccc6ccccc56)cc4)c(=O)n32)cc1 (stereo not drawn)	–	–	–	–
O=C(c1ccc(S(=O)(=O)c2cccc(Cl)c2)c([N+](=O)[O-])c1)N1CCN(c2ccc(F)cc2)CC1	–	–	–	–
Cc1ccc(S(=O)(=O)Nc2ccccc2C(=O)Nc2nc3ccc(Br)cc3s2)cc1	–	–	–	55
O=C(N/N=C/c1ccc(O)cc1O)c1ccc(NC(=O)c2ccccc2Cl)cc1	–	–	–	–
CC1CC(C)CN(C(=O)CSC2=Nc3ccccc3C3=NC(C(C)C)C(=O)N23)C1 (stereo not drawn)	–	–	–	–
CCOC(=O)C1=C(C)NC2=C(C(=O)CC(c3ccccc3)C2)C1c1ccsc1 (stereo not drawn)	–	–	–	44
COc1ccccc1/C=C1/SC(=S)N(CCCC(=O)O)C1=O	–	–	–	46
COc1cc(Nc2ccnc(NCc3ccc4c(c3)OCO4)n2)cc(OC)c1OC	–	–	–	35
COC(=O)c1ccc(C)c(NS(=O)(=O)c2ccc3ccccc3c2)c1	–	–	–	53
COC(=O)C1=CN(Cc2ccc(Cl)cc2)C=C(C(=O)OC)C1c1ccc(OC)c(OCc2ccccc2)c1	–	–	–	54.9
COc1ccc(/C=N/NC(=O)c2ccccc2OC(C)C)c(OC)c1	–	–	–	–
CCn1c(CSCc2ccccc2)nnc1SCC(=O)Nc1nc(C)cs1	–	–	–	–
Nc1nc(Cl)nc(NCc2ccco2)c1[N+](=O)[O-]	–	–	–	–
Cc1nc(Nc2cccc(N(C)C)c2)nc(Nc2cccc(N(C)C)c2)c1[N+](=O)[O-]	–	–	–	–
C[C@@H](O)[C@@H]1NC(=O)[C@H]2CN(C(=O)OCc3ccccc3)CCN2C1=O	–	–	–	–
CCc1ccc(NC(=O)CSc2ncccn2)cc1	–	–	–	–
SMILES	GPR151 activ	FBW7 act	MITF inh	TEAD-YAP inh
Cc1ccc(NC(=O)CCCCCN2C(=O)c3ccccc3C2=O)cc1	–	–	–	–
O=C(Nc1ccccc1C(=O)NC1CCCCC1)c1cccc(S(=O)(=O)NC2CCCCC2)c1	–	–	–	–
COc1cc(/C=C2/C(=O)N(c3cccc(C(=O)O)c3)N=C2C)cc2sc(=O)oc12	–	–	61	–
CC(C)NCCCOc1ccc2ccccc2c1Br	–	–	–	40
COc1cccc(/C=C2\SC(=S)N(NC(=O)c3cccnc3)C2=O)c1OC	–	–	–	–
O=C(/C=C/c1cccs1)NCCNC(=O)/C=C/c1cccs1	–	–	–	–
Cc1ncc2c(NCCN(C)C)nc3ccccc3n12	–	–	–	46
Cc1ccc(/C=N/NC(=O)c2ccc3c(c2)OCO3)c(O)c1	–	–	–	55.6
CCCCOc1cccc(C(=O)Nc2cc3nn(-c4ccc(OC)cc4)nc3cc2C)c1	–	–	–	–
N/C(=N\N=C\c1c(O)ccc2ccccc12)c1ccccn1	–	–	–	60
COc1ccc(S(=O)(=O)Oc2cc(C=O)ccc2OC)cc1	–	–	–	50
CCc1cccc(Nc2c(-c3ccc(OC)cc3)c(=O)c2=O)c1	–	–	–	–
O=C(N/N=C/c1cccc(O)c1O)c1cc(O)cc(O)c1	–	–	61	–
CCOc1cccc(/C=N/NC(=O)c2cccnc2)c1O	–	–	70	–
CCCCC(=O)Nc1ccccc1-c1nnn(CC(=O)Nc2ccc3c(c2)OCCO3)n1	–	2.3	–	–
